The source of these data is the antibiotic and cytotoxicity screens of Wong et al. (2023).

Out of some 39,000 compounds screened, about 500 (1.3%) were called active. What follows is part of a selection rich in actives, with near analogues and random picks from the rest.

This test deals with S. aureus RN4220. Briefly: growth inhibition call (relative growth <= 0.2). The note with it: 50 µM.
Regarding `C[C@H]1CN([C@@H](C)CO)C(=O)c2cccc(NS(C)(=O)=O)c2O[C@@H]1CN(C)S(=O)(=O)c1ccc(F)cc1`, the growth inhibition call is “inactive”.
Consider `CO[C@H]1C[C@H](O[C@@H]2/C(C)=C/C[C@@H]3C[C@@H](C[C@]4(CC[C@H](C)[C@@H](C5CCCCC5)O4)O3)OC(=O)[C@@H]3C=C(C)/C(=N/O)[C@H]4OC/C(=C\C=C\[C@@H]2C)[C@]43O)O[C@@H](C)[C@@H]1O`, for which the growth inhibition call was “active”.
Regarding `COC1C(O)CC(=O)OC(C)CC=CC=CC(O)C(C)CC(CC=O)C1OC1OC(C)C(OC2CC(C)(O)C(OC(=O)CC(C)C)C(C)O2)C(N(C)C)C1O` (stereo unspecified) [KITASAMYCINS [A1 shown]], the growth inhibition call is “active”.
With `C=C(NC(=O)C(=C)NC(=O)c1csc(C2=N[C@@H]3c4csc(n4)[C@@H]4NC(=O)c5csc(n5)[C@H](C(C)(O)[C@@H](C)O)NC(=O)[C@H]5CSC(=N5)/C(=C/C)NC(=O)[C@H]([C@@H](C)O)NC(=O)c5csc(n5)[C@]3(CC2)NC(=O)[C@@H](C)NC(=O)C(=C)NC(=O)[C@@H](C)NC(=O)[C@@H]([C@H](C)CC)N[C@H]2C=Cc3c([C@@H](C)O)cc(nc3[C@@H]2O)C(=O)O[C@H]4C)n1)C(N)=O` (stereo partly specified), the growth inhibition call is “inactive”.
Then `COCC(=O)N(C)C[C@@H]1Oc2cc(C#CCN(C)C)ccc2S(=O)(=O)N([C@H](C)CO)C[C@@H]1C`, with “inactive”; and `O=C(C[C@H]1CC[C@H]2[C@@H](COC[C@H](O)CN2C(=O)Nc2ccc(Cl)cc2)O1)NC1Cc2ccccc2C1`, with “active”; and `C[C@@H]1CN([C@@H](C)CO)S(=O)(=O)c2ccc(C#CCN(C)C)cc2O[C@@H]1CN(C)C(=O)C1CCCCC1`, with “inactive”.
With `C=C[C@]1(C)C[C@@H](OC(=O)CS[C@@H]2C[C@H]3CC[C@@H](C2)N3C)[C@]2(C)[C@H](C)CC[C@]3(CCC(=O)[C@H]32)[C@@H](C)[C@@H]1O`, the growth inhibition call was “active”.
With `Clc1ccc(C(Cn2ccnc2)OCc2ccsc2Cl)c(Cl)c1` (stereo unspecified), the growth inhibition call is “active”.
Turning to `Cc1noc(C)c1S(=O)(=O)Nc1ccc2c(c1)C(=O)N([C@@H](C)CO)C[C@H](C)[C@@H](CN(C)Cc1ccc3c(c1)OCO3)O2`, the growth inhibition call is “inactive”.
Take `CO[C@@]1(NC(=O)CSC[C@@H](N)C(=O)O)C(=O)N2C(C(=O)O)=C(CSc3nnnn3C)CS[C@@H]21`: the growth inhibition call is “inactive”.
Take `CN(C)c1cc(NC(=O)CNC(C)(C)C)c(O)c2c1CC1CC3C(N(C)C)C(O)=C(C(N)=O)C(=O)C3(O)C(O)=C1C2=O` (stereo unspecified): the growth inhibition call was “inactive”.
In the case of `COc1cc([C@@H]2c3cc4c(cc3[C@@H](O[C@@H]3O[C@@H]5CO[C@@H](C)O[C@H]5[C@H](O)[C@H]3O)[C@@H]3COC(=O)[C@@H]23)OCO4)cc(OC)c1O`, the growth inhibition call is “inactive”.
On to `Cc1ccc2c(c1)c1nc3ccccc3nc1n2Cc1ccccc1`, for which the growth inhibition call was “inactive”.
As for `Cc1noc(C)c1NC(=O)Nc1ccc2c(c1)CC(=O)N([C@H](C)CO)C[C@H](C)[C@H](CN(C)C(=O)Nc1ccc(C(F)(F)F)cc1)O2`, the growth inhibition call is “inactive”.
As for `COc1cccc(CNC(=O)c2cc3c(c(-c4cccc(-c5ccncc5)c4)n2)[C@@H](CCO)N([S@](=O)C(C)(C)C)C3)c1`, the growth inhibition call is “inactive”.
As to `C[C@H]1CN([C@@H](C)CO)C(=O)Cc2cc(NS(=O)(=O)c3cn(C)cn3)ccc2O[C@@H]1CN(C)S(C)(=O)=O`, the growth inhibition call was “inactive”.
On to `Cn1cnc(S(=O)(=O)N[C@H]2C=C[C@@H](CC(=O)NCC3CC3)O[C@H]2CO)c1`, for which the growth inhibition call is “inactive”.
With `Cc1noc(C)c1NC(=O)Nc1cccc2c1O[C@H](CN(C)Cc1ccc(C(=O)Nc3ccccc3N)cc1)[C@@H](C)CN([C@H](C)CO)C2=O`, the growth inhibition call is “inactive”.
Then `C[C@H]1CN([C@@H](C)CO)C(=O)c2cccc(NC(=O)Nc3ccc(C(F)(F)F)cc3)c2O[C@H]1CN(C)C(=O)Nc1ccc2c(c1)OCO2`, with “active”; and `COc1cc(F)c(F)c(Nc2ccc(I)cc2F)c1NS(=O)(=O)C1(C[C@H](O)CO)CC1`, with “active”.
In the case of `COc1ccc(S(=O)(=O)N(C)C[C@@H]2Oc3ccc(NC(=O)Cc4ccccc4)cc3CC(=O)N([C@@H](C)CO)C[C@@H]2C)cc1`, the growth inhibition call was “inactive”.
For the compound `Cc1ccc(S(=O)(=O)N[C@@H]2CC[C@H](CCNC(=O)CN3CCOCC3)O[C@@H]2CO)cc1`, the growth inhibition call is “inactive”.
On to `COc1ccc(S(=O)(=O)N(C)C[C@@H]2OCCCC[C@@H](C)Oc3ccc(NC(=O)Nc4c(C)noc4C)cc3C(=O)N([C@H](C)CO)C[C@H]2C)cc1`, for which the growth inhibition call was “inactive”.
For the compound `COc1cc(OC)cc(-c2ccc([C@H]3CC(=O)C[C@@H](c4ccccc4)C34C(=O)c3ccccc3C4=O)cc2)c1`, the growth inhibition call was “active”.
As for `C[C@H](CO)N1C[C@H](C)[C@@H](CN(C)Cc2ccccc2)Oc2ccc(NC(=O)Cn3cnnn3)cc2CC1=O`, the growth inhibition call was “inactive”.
Then `CCCCC(=O)OCC(=O)[C@]1(O)Cc2c(O)c3c(c(O)c2[C@@H](O[C@H]2C[C@H](NC(=O)C(F)(F)F)[C@H](O)[C@H](C)O2)C1)C(=O)c1c(OC)cccc1C3=O`, with “inactive”; and `O=C(C[C@H]1CC[C@H]2[C@@H](COC[C@@H](O)CN2C(=O)Nc2cccc(Cl)c2)O1)NCc1ccccc1F`, with “inactive”.
Then `O=C(C[C@@H]1CC[C@@H]2[C@H](COC[C@@H](O)CN2C(=O)Nc2cccc(Cl)c2)O1)NCCCN1CCOCC1`, with “active”; and `C[C@H]1CN([C@@H](C)CO)C(=O)c2cccc(NS(C)(=O)=O)c2O[C@@H]1CN(C)C(=O)Nc1ccc(C(F)(F)F)cc1`, with “inactive”.
Then `N[C@@H]1CN(c2c(F)cc3c(=O)c(C(=O)O)cn([C@@H]4C[C@@H]4F)c3c2Cl)CC12CC2`, with “inactive”; and `CC(C)[Si](C#CCCCC#N)(O[C@H](c1ccccc1)c1cn(Cc2cccc(Cl)c2)nn1)C(C)C`, with “active”; and `C[C@H](CO)N1C[C@H](C)[C@H](CN(C)CC2CCCCC2)Oc2ccc(NC(=O)Nc3ccc(C(F)(F)F)cc3)cc2C1=O`, with “active”.
Regarding `COCCOC(=O)N1C(=O)[C@@]2(c3cc(C#CCNC(N)=O)ccc31)[C@H](c1ccccc1OCCO)N1[C@H](c3ccccc3)[C@H](c3ccccc3)OC(=O)[C@H]1[C@@H]2C(N)=O`, the growth inhibition call is “inactive”.
As for `COC(=O)N/N=C/c1ccc([N+](=O)[O-])o1`, the growth inhibition call is “inactive”.
With `CC=CC1=C(C(=O)O)N2C(=O)C(NC(=O)C(N)c3ccc(O)cc3)C2SC1` (stereo unspecified), the growth inhibition call is “inactive”.
Then `CCN1CCN(c2cc3c(cc2F)c(=O)c(C(=O)O)cn3C2CC2)CC1`, with “active”.
On to `C[C@@H]1CCCCO[C@@H](CN(C)CC2CCCCC2)[C@H](C)CN([C@@H](C)CO)C(=O)c2cc(NS(=O)(=O)c3cccs3)ccc2O1`, for which the growth inhibition call is “inactive”.
Consider `COC(=O)c1c(OC)cc2c(c1C)Oc1c(Cl)c(O)c(Cl)c(C)c1C(=O)O2`, for which the growth inhibition call is “inactive”.
As to `Cc1ccc(S(=O)(=O)Nc2ccc3c(c2)C(=O)N([C@@H](C)CO)C[C@H](C)[C@@H](CN(C)Cc2ccc(C(F)(F)F)cc2)OCCCC[C@H](C)O3)cc1`, the growth inhibition call was “inactive”.
`OC1(c2ccc(Cl)c(C(F)(F)F)c2)CCN(CCCC(c2ccc(F)cc2)c2ccc(F)cc2)CC1` [listing 1 of 2 here]: the growth inhibition call is “active”.
The same measure for `C[C@@H]1CN([C@@H](C)CO)C(=O)c2cc(C#Cc3ccncc3)cnc2O[C@H]1CN(C)S(=O)(=O)c1ccccc1F`: “inactive”; for `OC1(c2ccc(Cl)c(C(F)(F)F)c2)CCN(CCCC(c2ccc(F)cc2)c2ccc(F)cc2)CC1` [listing 2 of 2 here]: “inactive”.
Then `Cc1onc(-c2ccccc2)c1CN`, with “inactive”; and `C[C@@H]1CN([C@H](C)CO)C(=O)c2cc(NC(=O)C3CC3)ccc2O[C@@H]1CN(C)Cc1ccc(-c2ccccc2)cc1`, with “inactive”.
With `CC(C)NC(=O)N(C)C[C@@H]1Oc2c(NS(=O)(=O)c3ccc(F)cc3)cccc2C(=O)N([C@H](C)CO)C[C@H]1C`, the growth inhibition call is “inactive”.
Consider `CC[C@@H](C)CCCC(=O)N[C@@H](CCN)C(=O)N[C@H](C(=O)N[C@@H](CCN)C(=O)N[C@H]1CCNC(=O)[C@H]([C@@H](C)O)NC(=O)[C@H](CCN)NC(=O)[C@H](CCN)NC(=O)[C@H](CC(C)C)NC(=O)[C@@H](CC(C)C)NC(=O)[C@H](CCN)NC1=O)[C@@H](C)O`, for which the growth inhibition call was “inactive”.
Take `C[C@H](CO)N1C[C@H](C)[C@H](CN(C)Cc2ccc(C(=O)O)cc2)OCCCC[C@H](C)Oc2ccc(NS(=O)(=O)c3ccc(F)cc3)cc2C1=O`: the growth inhibition call was “inactive”.
`O=c1cc(-c2ccccc2)oc2cc(O)ccc12`: the growth inhibition call is “inactive”.
`NC1=CC(=O)c2ccccc2C1=O`: the growth inhibition call was “inactive”.
In the case of `CC(C)NC(=O)Nc1cccc2c1O[C@H](CN(C)S(=O)(=O)c1ccc(F)cc1)[C@H](C)CN([C@H](C)CO)C2=O`, the growth inhibition call was “inactive”.
Turning to `Cc1ccc(S(=O)(=O)N(C)C[C@H]2OCCCC[C@H](C)Oc3ccc(NC(=O)NC4CCCCC4)cc3C(=O)N([C@H](C)CO)C[C@@H]2C)cc1`, the growth inhibition call was “inactive”.
As to `C[C@H](CO)N1C[C@H](C)[C@@H](CN(C)Cc2ccc(Oc3ccccc3)cc2)Oc2c(NC(=O)C3CCCCC3)cccc2C1=O`, the growth inhibition call was “inactive”.
The same measure for `Cc1noc(C)c1S(=O)(=O)Nc1ccc2c(c1)CC(=O)N([C@@H](C)CO)C[C@H](C)[C@@H](CN(C)Cc1ccncc1)O2`: “inactive”; for `O=C(C[C@H]1CC[C@@H]2[C@H](COC[C@@H](O)CN2C(=O)Nc2ccc(Cl)c(Cl)c2)O1)NCc1ccncc1`: “active”; for `CCCN(C)C[C@H]1OCCCC[C@H](C)Oc2ccc(NC(=O)CCC(F)(F)F)cc2C(=O)N([C@H](C)CO)C[C@@H]1C`: “inactive”.
Take `CO[C@H](CN(C)C(=O)C1CCOCC1)[C@@H](C)CN(C(=O)Nc1ccc(C(F)(F)F)cc1)[C@@H](C)CO`: the growth inhibition call is “active”.
Then `O=c1[nH]cccc1F`, with “inactive”; and `COc1ccc(C#Cc2ccc3c(c2)O[C@@H](CN(C)S(=O)(=O)c2ccccc2F)[C@H](C)CN([C@H](C)CO)S3(=O)=O)cc1`, with “inactive”.
Consider `C[C@@H]1CCCCO[C@@H](CN(C)C(=O)Nc2cccc3ccccc23)[C@H](C)CN([C@H](C)CO)C(=O)c2cc(NS(=O)(=O)c3ccccc3)ccc2O1`, for which the growth inhibition call was “inactive”.
`C[C@@H]1CN([C@@H](C)CO)C(=O)c2cccc(NC(=O)C3CCCCC3)c2O[C@@H]1CN(C)C(=O)Nc1ccc(C(F)(F)F)cc1`: the growth inhibition call is “active”.
